Values joined by “and” are separate entries in the source; they are usually repeats but may differ in a detail not shown here. Equal entries are not always repeated. Active and inactive are the calls of the source.
How the values were obtained:
[1] = target: Albumin (Bos taurus) (UniProt P02769); assay: compounds binding labelled BSA control protein – biochemical, small-molecule microarray, Alexa647 label, 635/667 nm fluorescence, artefact control for SMM control protein annotation, profiling panel (AID 1118); details: BSA-A647 binding, fluorescence 635 nm, higher = more signal;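 further: score merges 667 nm emission intensity and signal-to-noise per printed compound spot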
Chain of Albumin (Bos taurus) (P02769 whole entry, looked up): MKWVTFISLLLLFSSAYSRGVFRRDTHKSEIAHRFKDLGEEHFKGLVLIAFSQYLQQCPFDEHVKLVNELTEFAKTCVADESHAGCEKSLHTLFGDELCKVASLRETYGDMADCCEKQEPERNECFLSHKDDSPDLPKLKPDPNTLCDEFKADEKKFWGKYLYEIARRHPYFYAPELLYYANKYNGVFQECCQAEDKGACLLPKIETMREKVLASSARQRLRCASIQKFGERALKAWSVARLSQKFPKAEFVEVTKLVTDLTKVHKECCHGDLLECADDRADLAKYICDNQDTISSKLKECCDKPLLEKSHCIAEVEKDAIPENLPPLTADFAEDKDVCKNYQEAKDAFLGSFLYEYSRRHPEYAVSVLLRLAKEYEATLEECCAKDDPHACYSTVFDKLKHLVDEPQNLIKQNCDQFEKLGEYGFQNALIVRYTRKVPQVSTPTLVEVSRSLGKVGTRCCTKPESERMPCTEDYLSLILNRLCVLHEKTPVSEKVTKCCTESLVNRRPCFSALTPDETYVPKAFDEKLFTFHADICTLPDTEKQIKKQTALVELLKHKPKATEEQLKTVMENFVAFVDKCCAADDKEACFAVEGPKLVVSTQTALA

[2] = probe aXIP binding to arrayed compounds – biochemical, NeuroSMM set, 635/667 nm fluorescence, primary screen (AID 1119); details: small-molecule microarray, higher = more signal, called active from +8 up or from −8 down;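 further: probe is the protein aXip251-270 applied at 1 µg/mL to compound-printed slides; binding of probe to printed compounds measured as 667 nm fluorescence plus signal to noise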
[3] = probe aNOTCH3 binding on compound microarray – biochemical, small-molecule microarray, 635/667 nm fluorescence, primary screen (AID 1120); details: higher = more signal;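 further: probe is a biotin-tagged antibody raised against NOTCH3 rather than NOTCH3 protein; score merges spot fluorescence near 667 nm with spot signal to noise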
[4] = probe aNOTCH2 binding on compound microarray – biochemical, small-molecule microarray, 635/667 nm fluorescence, primary screen (AID 1121); details: higher = more signal;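 further: score merges feature fluorescence read at 667 nm with its signal to noise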
[5] = target: Carbonic anhydrase 2 (Homo sapiens) (UniProt P00918); assay: compounds binding carbonic anhydrase 2 – biochemical, small-molecule microarray, Alexa647-labelled CAII, profiling panel (AID 1122); details: CAII-A647 binding fluorescence, higher = more signal
[6] = COS7 lysate on small-molecule microarray, probe aHis, 635 nm (AID 1123); details: COS7 cell lysate, fluorescence, higher = more signal;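 further: z-score combines 667nm fluorescence intensity with signal-to-noise per printed compound spot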
[7] = probe aLAP1 signal on lysate-treated microarray – cell lysate, small-molecule microarray, COS7 lysate, primary screen (AID 1124); details: probe aLAP1, fluorescence, higher = more signal;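 further: lysate comes from COS7 cells expressing LAP1 and is applied at 0.3 µg/mL; score merges spot fluorescence near 667 nm with signal-to-noise over triplicate slides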
[8] = tested on: Sam68 (KHDRBS1); assay: compounds binding KHDRBS1 protein – biochemical, small-molecule microarray, 635 nm fluorescence, primary screen (AID 1125); details: higher = more signal;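 further: score merges 667 nm channel intensity with signal to noise over triplicate slides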
[9] = tested on: Chordin-like protein 2 (CHRDL2); assay: compounds binding chordin-like 2 – biochemical, small-molecule microarray, 635 nm fluorescence, primary screen (AID 1126); details: fluorescence 635 nm, higher = more signal;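 further: printed compound slides probed with Chrdl2 protein at 4 µg/mL for 1 h at 4 C; score merges 667 nm emission intensity with signal to noise over three replicate slides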
[10] = target: Concanavalin-A (Canavalia ensiformis) (UniProt P02866); assay: compounds binding concanavalin A lectin – biochemical, small-molecule microarray, Alexa647 label, 635 nm, artefact control for SMM control protein annotation, primary screen (AID 1127); details: ConA-A647 binding fluorescence, higher = more signal;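 further: z combines 667 nm emission intensity with signal-to-noise across three replicate slides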
Chain of Concanavalin-A (Canavalia ensiformis) (P02866 whole entry, looked up): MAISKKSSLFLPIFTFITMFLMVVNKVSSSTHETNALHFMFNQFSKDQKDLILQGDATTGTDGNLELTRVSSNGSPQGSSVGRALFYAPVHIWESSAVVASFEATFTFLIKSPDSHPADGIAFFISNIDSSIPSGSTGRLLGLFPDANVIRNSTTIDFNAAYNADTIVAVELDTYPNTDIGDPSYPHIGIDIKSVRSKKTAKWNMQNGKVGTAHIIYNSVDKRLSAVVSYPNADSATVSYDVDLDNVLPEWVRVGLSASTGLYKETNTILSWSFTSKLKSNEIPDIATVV

[11] = compounds binding Alexa647 anti-His antibody – biochemical, small-molecule microarray, 635 nm fluorescence, artefact control for SMM control protein annotation, primary screen (AID 1128); details: higher = more signal;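 further: score merges feature fluorescence with signal-to-noise for each printed compound spot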
[12] = tested on: Human papillomavirus type 1a E7 protein (residues 1-88); assay: HPV1a E7 small-molecule binders, primary screen, biochemical, small-molecule microarray, residues 1-88, 635 nm (AID 1129); details: small-molecule microarray binding, fluorescence 635 nm; higher = more signal
[13] = target: Focal adhesion kinase 1 (Homo sapiens) (UniProt Q05397); assay: PTK2 protein binding on printed compound slides – biochemical, small-molecule microarray, 635/667 nm fluorescence, BSA, DTT, primary screen (AID 1130); details: 635 nm fluorescence, higher = more signal;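 further: composite of spot emission at 667 nm and signal to noise over triplicate slides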
Chain of Focal adhesion kinase 1 (Homo sapiens) (Q05397 whole entry, looked up): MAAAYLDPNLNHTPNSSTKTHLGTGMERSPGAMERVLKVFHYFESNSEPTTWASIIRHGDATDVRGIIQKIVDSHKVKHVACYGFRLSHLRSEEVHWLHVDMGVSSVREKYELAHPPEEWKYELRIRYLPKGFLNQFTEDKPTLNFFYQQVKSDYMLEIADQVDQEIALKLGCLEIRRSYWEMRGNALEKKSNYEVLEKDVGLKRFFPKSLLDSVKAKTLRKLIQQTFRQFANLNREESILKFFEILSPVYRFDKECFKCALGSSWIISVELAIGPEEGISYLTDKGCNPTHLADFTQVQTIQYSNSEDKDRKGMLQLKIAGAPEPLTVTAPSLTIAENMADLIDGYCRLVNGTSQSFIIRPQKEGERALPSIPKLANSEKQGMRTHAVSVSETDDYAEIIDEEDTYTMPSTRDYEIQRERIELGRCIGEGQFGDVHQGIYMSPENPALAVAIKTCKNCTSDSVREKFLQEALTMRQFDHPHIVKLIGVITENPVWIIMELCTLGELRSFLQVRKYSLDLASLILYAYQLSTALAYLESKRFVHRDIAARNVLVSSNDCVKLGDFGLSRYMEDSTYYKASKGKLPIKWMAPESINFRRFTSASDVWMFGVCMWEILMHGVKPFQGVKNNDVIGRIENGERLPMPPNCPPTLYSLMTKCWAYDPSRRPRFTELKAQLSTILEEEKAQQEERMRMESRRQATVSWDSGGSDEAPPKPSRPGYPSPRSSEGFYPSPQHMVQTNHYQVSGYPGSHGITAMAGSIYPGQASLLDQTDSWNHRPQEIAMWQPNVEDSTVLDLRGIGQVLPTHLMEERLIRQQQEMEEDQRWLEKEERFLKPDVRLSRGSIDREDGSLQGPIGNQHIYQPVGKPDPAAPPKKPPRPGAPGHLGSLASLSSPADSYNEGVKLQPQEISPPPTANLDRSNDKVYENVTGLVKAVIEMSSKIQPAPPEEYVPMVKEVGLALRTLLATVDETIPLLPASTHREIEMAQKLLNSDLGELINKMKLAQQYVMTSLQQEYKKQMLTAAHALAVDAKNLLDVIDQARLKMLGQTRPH

[14] = tested on: Fibrinogen (Alexa647-labelled); assay: Alexa647-fibrinogen binding to printed small molecules – biochemical, small-molecule microarray, 635/667 nm fluorescence, artefact control for SMM control-protein annotation, profiling panel (AID 1131); details: fibrinogen-A647 binding fluorescence, higher = more signal;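 further: z-score merges 667 nm fluorescence with per-spot signal-to-noise over triplicate slides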
[15] = target: Follistatin (Homo sapiens) (UniProt P19883); assay: FST protein binding to printed compounds – biochemical, small-molecule microarray, 635/667 nm fluorescence, primary screen (AID 1132); details: 635 nm fluorescence, higher = more signal
Chain of Follistatin (Homo sapiens) (P19883 whole entry, looked up): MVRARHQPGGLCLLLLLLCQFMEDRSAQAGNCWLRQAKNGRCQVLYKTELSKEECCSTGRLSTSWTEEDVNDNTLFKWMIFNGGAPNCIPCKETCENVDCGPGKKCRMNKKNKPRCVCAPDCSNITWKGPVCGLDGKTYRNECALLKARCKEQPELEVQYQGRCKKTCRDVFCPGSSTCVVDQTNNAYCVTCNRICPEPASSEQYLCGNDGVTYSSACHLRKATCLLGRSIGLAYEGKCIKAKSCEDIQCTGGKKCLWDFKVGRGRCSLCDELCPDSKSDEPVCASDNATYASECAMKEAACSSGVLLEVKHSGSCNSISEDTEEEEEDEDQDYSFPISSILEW

[16] = target: Fibroblast growth factor 2 (Homo sapiens) (UniProt P09038); assay: basic fibroblast growth factor binding to printed compounds – biochemical, small-molecule microarray, 635/667 nm fluorescence, primary screen (AID 1133); details: FGF2, fluorescence 635/667, higher = more signal
Chain of Fibroblast growth factor 2 (Homo sapiens) (P09038 whole entry, looked up): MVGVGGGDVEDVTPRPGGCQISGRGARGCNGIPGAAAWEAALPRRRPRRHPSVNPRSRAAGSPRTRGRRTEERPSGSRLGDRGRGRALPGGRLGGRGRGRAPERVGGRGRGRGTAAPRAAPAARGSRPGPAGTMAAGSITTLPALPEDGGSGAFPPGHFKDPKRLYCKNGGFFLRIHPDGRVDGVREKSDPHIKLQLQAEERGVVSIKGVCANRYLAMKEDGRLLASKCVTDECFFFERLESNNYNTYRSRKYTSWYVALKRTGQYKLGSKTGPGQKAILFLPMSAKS

[17] = JC-1 mitochondrial potential readout, lung cancer cells – cell-based, A549, JC-1 fluorescence, basal, 24 h, 100 nL, profiling panel (AID 1138); details: higher = more signal;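 further: A549 lung adenocarcinoma cells under basal conditions with no added stimulus; test concentration not given here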
[18] = tested on: Lefty1; assay: Lefty1 protein binding to printed compounds – biochemical, small-molecule microarray, 635/667 nm fluorescence, primary screen (AID 1139); details: fluorescence 635/667, higher = more signal
[19] = tested on: wheat germ agglutinin (Triticum aestivum), Alexa647-labelled; assay: Alexa647-WGA lectin binding to printed small molecules – biochemical, small-molecule microarray, 635/667 nm fluorescence, artefact control for SMM control-protein annotation, profiling panel (AID 1140); details: WGA-A647 binding, 635 nm fluorescence, higher = more signal;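 further: score merges 667 nm feature emission with signal to noise over triplicate slides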
[20] = target: Luciferin 4-monooxygenase (Photinus pyralis) (UniProt P08659); assay: inhibition of purified Photinus pyralis luciferase – biochemical, luminescence, purified enzyme, 2006 set, primary screen (AID 1141); details: purified firefly luciferase, SteadyGlo luminescence, 30 min; higher = more signal, called active from +8 up or from −8 down;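 further: cell-free assay with purified firefly luciferase at 100 ng per well in PBS; test concentration not given here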
Chain of Luciferin 4-monooxygenase (Photinus pyralis) (P08659 whole entry, looked up): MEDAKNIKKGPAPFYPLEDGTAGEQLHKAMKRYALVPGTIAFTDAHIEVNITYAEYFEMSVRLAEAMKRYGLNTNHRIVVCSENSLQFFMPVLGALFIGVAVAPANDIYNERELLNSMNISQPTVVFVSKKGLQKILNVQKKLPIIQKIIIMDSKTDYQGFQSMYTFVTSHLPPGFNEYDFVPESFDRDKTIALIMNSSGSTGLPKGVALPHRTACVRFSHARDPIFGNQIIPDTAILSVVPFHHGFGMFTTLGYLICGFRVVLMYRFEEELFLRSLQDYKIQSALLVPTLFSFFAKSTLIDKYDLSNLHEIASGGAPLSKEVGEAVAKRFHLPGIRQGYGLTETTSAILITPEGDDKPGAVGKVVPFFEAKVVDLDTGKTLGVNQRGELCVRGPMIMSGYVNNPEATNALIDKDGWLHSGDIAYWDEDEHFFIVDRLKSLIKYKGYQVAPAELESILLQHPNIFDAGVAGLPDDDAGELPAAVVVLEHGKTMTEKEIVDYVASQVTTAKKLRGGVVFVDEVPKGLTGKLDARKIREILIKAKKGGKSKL

SMILES	composite z-score [1]	composite Z-score [2]	composite z-score [3]	composite z-score [4]	composite z-score [5]	composite z-score [6]	composite z-score [7]	composite z-score [8]	composite z-score [9]	composite z-score [10]	composite z-score [11]	composite z-score [12]	composite z-score [13]	composite z-score [14]	composite z-score [15]	composite z-score [16]	z-score [17]	composite z-score [18]	composite z-score [19]	z-score [20]
C=CCN(CCCC)C(=O)C(c1cccs1)N(C(=O)/C=C\C(=O)O)c1c(Cl)cccc1CO (stereo not given)	-0.854 and -0.198	-0.089 (inactive) and 0.339 (inactive)	-0.589 and -0.431	-0.162 and -0.147	-0.3 and 0.0384	-0.99 and -0.632	-0.307 and 0.993	-0.843 and -1.73	-4.02 and -2.94	-3.43 and -2.5	-0.71 and -0.792	-0.925 and -1.1	-0.859 and 1.27	-2.84 and -3.52	-2.44 and -1.69	-2.72 and -1.18	-0.107 and -0.132	-2.81 and -2.2	-0.178 and -0.7	1.01 (inactive) and 0.833 (inactive)
C=CCN(C(=O)C1N(CCCCCCO)C(=O)C2C(C(=O)O)C3C=CC21O3)C(C)(C)C (stereo not given)	-0.171 and -1.11	0.148 (inactive) and -0.707 (inactive)	-0.695 and -0.55	-0.217 and -0.192	0.987 and 0.958	-0.712 and 0.0575	-0.729 and -0.646	-1.73 and -0.275	-4.11 and -4.07	-0.974 and -2.94	-1 and 0.0369	-1.24 and -0.385	-0.837 and -0.881	-4.96 and -2.32	-1.88 and -2.11	-1.42 and -1.7	0.219 and 0.389	-2.49 and -1.84	-0.75 and -0.561	-1.04 (inactive) and -0.426 (inactive)
CC(C)N1CC=CC23O[C@@H]4C=CCCOC(=O)C4[C@H]2C(=O)N(C(C)CO)[C@@H]3C1=O (stereo not given in full)	-0.579 and 0.131	0.238 (inactive) and 0.848 (inactive)	-0.222 and -0.215	0.502 and -0.221	0.958 and 0.808	1.24 and -0.13	0.866 and -0.361	0.967 and -0.516	-2.61 and -1.23	0.0938 and -1.42	0.412 and -0.876	-0.149 and -1.45	-0.214 and -0.327	-0.367 and -0.617	-1.72 and -1.22	-1.55 and -0.107	0.615 and 0.4	-0.674 and -1.22	-0.759 and -1.45	-0.509 (inactive) and -0.916 (inactive)
C=CCN(CCCCC)C(=O)C(c1cccs1)N(C(=O)/C=C\C(=O)O)c1c(Cl)cccc1CO (stereo not given)	-0.678 and -0.603	-0.798 (inactive) and 0.414 (inactive)	-0.533 and -0.396	-0.057 and -0.187	0.91 and 0.768	-0.774 and -0.96	1.62 and -0.0008	-1.09 and -1.41	-2.67 and -1.87	-0.906 and -1.52	-2 and 0.586	-0.682 and -0.485	-0.519 and -0.564	-1.31 and -2.3	-1.36 and -2.16	-2.06 and -2.71	-0.634 and 0.534	-1.88 and -1.54	-1.74 and -0.357	-0.0903 (inactive) and -0.46 (inactive)
CCOC(=O)[C@H](Cc1ccccc1)NC(=O)CCC1CC(OC(=O)NCc2cccc3ccccc23)CC2(CCCC(COC(=O)NCCCN3CCCC3=O)O2)O1 (stereo not given in full)	-0.395	-0.365 (inactive)	0.0203	-0.101	0.165	1.14	-0.223	1.12	0.5	1.08	0.903	1.05	0.222	0.951	0.625	0.467	1.21	0.539	0.0826	0.782 (inactive)
C=CCN(C(=O)C(c1cccs1)N(C(=O)/C=C\C(=O)O)C(C)(C)CO)c1ccc(OC)cc1 (stereo not given)	-0.427 and -0.637	-0.431 (inactive) and -0.215 (inactive)	-0.298 and -0.219	-0.143 and -0.133	0.937 and 0.938	1.72 and 0.0237	0.92 and 1.17	-0.294 and -0.786	-1.74 and -0.727	-0.692 and -0.93	-1.01 and -0.0442	-0.392 and -0.41	-0.675 and 1.18	-0.809 and -1.04	-1.7 and -1.17	-0.855 and -0.862	1.11 and 1.74	-1.22 and -0.566	-0.747 and -0.0298	-2.86 (inactive) and -5.74 (inactive)
COC(=O)C1=C(C)N(Cc2ccccc2)C2=C3C(=O)N(C)C(=O)[C@@H]3[C@@](O)(C(=O)OC)C(=O)N2[C@@H]1c1ccccc1	0.0056 and 0.0685	0.204 (inactive) and -0.12 (inactive)	0.134 and -0.101	-0.151 and -0.0619	0.422 and -0.123	-0.332 and -0.0088	1.36 and 0.499	-0.239 and 0.267	0.37 and 0.38	0.17 and 0.178	0.21 and -0.0385	0.311 and 0.614	0.128 and 0.276	0.269 and 0.335	0.355 and 0.223	0.55 and 0.24	0.286 and 0.239	-0.0227 and 0.627	0.129 and -0.0358	-0.598 (inactive) and -2.38 (inactive)
C=C[C@@H](C)[C@H](O)c1ccc(O)c2ccccc12	-0.0066 and 0.457	0.342 (inactive) and 0.259 (inactive)	-0.209 and -0.454	-0.247 and -0.223	-0.211 and -0.59	0.294 and -0.0874	0.279 and -0.559	-0.309 and -1.66	1.34 and 0.0548	-0.418 and -1.3	-0.181 and 1.87	-0.7 and -1.54	0.825 and -0.491	0.837 and -0.449	1.31 and 0.663	1.14 and 0.0819	-0.832 and -0.689	0.948 and -0.871	0.0825 and -0.52	0.546 (inactive) and 0.338 (inactive)
C=C[C@@H](OC)[C@H](O)c1ccc(O)c(F)c1	-0.131 and 0.529	1.31 (inactive) and -0.643 (inactive)	-0.502 and -0.544	-0.266 and -0.254	0.881 and -0.182	-0.385 and -0.626	1.24 and -1.16	-0.697 and -1.48	-0.952 and -0.984	-0.904 and -1.04	-0.709 and -0.462	-0.912 and -1.26	-0.746 and -0.838	-1.11 and -0.58	-1.18 and -0.404	-1.39 and 0.0341	-0.329 and 0.662	-1.7 and -0.947	-0.303 and -0.223	-0.981 (inactive) and -1.3 (inactive)

Source: PubChem BioAssay
